From PubChem BioAssay AID1159580 (chemical genetic matrix, 2015)
Values joined by “and” are separate entries in the source; they are usually repeats but may differ in a detail not shown here. Identical values can stand only once. Out of some 5,500 compounds screened, about 2,000 (36%) were called active. Roughly 18% stayed inconclusive and do not appear here. No stated cut-off is given here; in the data, active means normalized growth mostly below about 0.91 (no sharp cut-off); inconclusive means no clear call, values can overlap the other calls; inactive means mostly above about 0.92. Some of the results follow.

Experiment: chemical genetic growth profiling, strain panel (AID 1159580);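 further: tested at 20 µM; growth read once vehicle control cultures reached saturation at 30 °C; 1 = growth at the plate median or of vehicle wells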
Settings: S. cerevisiae deletion strains, growth OD

Measured: normalized growth

CC(=O)OCC(=O)[C@@]1(O)CCC2C3CCC4=CC(=O)C=CC4(C)C3[C@@H](O)C[C@@]21C (stereo partly drawn)
inactive: locus YAL021C, strain ccr4, stronger effect = lower value 1 | locus YAL026C, strain drs2, stronger effect = lower value 1 | locus YAL030W, strain snc1, stronger effect = lower value 0.997 | locus YBL061C, strain skt5, stronger effect = lower value 0.996 | locus YBR009C, strain hhf1, stronger effect = lower value 1.01 | locus YBR021W, strain FUR4, stronger effect = lower value 1.02 | locus YBR023C, strain chs3, stronger effect = lower value 0.994 | locus YBR171W, strain sec66, stronger effect = lower value 0.973 | locus YBR229C, strain ROT2, stronger effect = lower value 1.01 | locus YBR231C, strain swc5, stronger effect = lower value 0.978 | locus YBR279W, strain paf1, stronger effect = lower value 0.993 | locus YCL011C, strain gbp2, stronger effect = lower value 0.996 | locus YCL016C, strain dcc1, stronger effect = lower value 1.01 | locus YCL029C, strain bik1, stronger effect = lower value 1.02 | locus YCL061C, strain MRC1, stronger effect = lower value 0.997 | locus YCL069W, strain vba3, stronger effect = lower value 1 | locus YCR088W, strain abp1, stronger effect = lower value 0.998 | locus YDL005C, strain med2, stronger effect = lower value 0.992 | locus YDL035C, strain GPR1, stronger effect = lower value 1.02 | locus YDL040C, strain nat1, stronger effect = lower value 1 | locus YDL074C, strain BRE1, stronger effect = lower value 1.02 | locus YDL101C, strain DUN1, stronger effect = lower value 1 | locus YDL134C, strain PPH21, stronger effect = lower value 1.01 | locus YDL185W, strain tfp1, stronger effect = lower value 1.02 | locus YDL192W, strain arf1, stronger effect = lower value 1.02 | locus YDR001C, strain nth1, stronger effect = lower value 1 | locus YDR069C, strain doa4, stronger effect = lower value 0.99 | locus YDR101C, strain arx1, stronger effect = lower value 1.02 | locus YDR137W, strain rgp1, stronger effect = lower value 0.978 | locus YDR150W, strain NUM1, stronger effect = lower value 1 | locus YDR159W, strain sac3, stronger effect = lower value 1 | locus YDR162C, strain NBP2, stronger effect = lower value 1.01 | locus YDR195W, strain ref2 0.984 | locus YDR297W, strain sur2, stronger effect = lower value 0.992 | locus YDR318W, strain mcm21, stronger effect = lower value 1.03 | locus YDR334W, strain swr1, stronger effect = lower value 1 | locus YDR335W, strain msn5, stronger effect = lower value 1 | locus YDR388W, stronger effect = lower value 1.02 | locus YDR392W, strain spt3, stronger effect = lower value 1.02 | locus YDR502C, strain sam2, stronger effect = lower value 1.01 | locus YEL003W, strain gim4, stronger effect = lower value 0.998 | locus YEL037C, strain rad23, stronger effect = lower value 1 | locus YEL061C, strain CIN8 (second series), stronger effect = lower value 0.98 | locus YEL061C, strain CIN8, stronger effect = lower value 1 | locus YER015W, strain faa2, stronger effect = lower value 0.996 | locus YER016W, strain bim1, stronger effect = lower value 1.01 | locus YER110C, stronger effect = lower value 1.01 | locus YER111C, strain swi4, stronger effect = lower value 0.996 | locus YER155C, strain BEM2 (second series), stronger effect = lower value 0.978 | locus YER155C, strain BEM2, stronger effect = lower value 1 | locus YER167W, strain BCK2, stronger effect = lower value 1.01 | locus YFR010W, strain ubp6, stronger effect = lower value 0.993 | locus YGL078C, strain dbp3, stronger effect = lower value 1.01 | locus YGL086W, strain mad1, stronger effect = lower value 1 | locus YGL167C, strain pmr1, stronger effect = lower value 0.999 | locus YGL173C, strain kem1, stronger effect = lower value 0.992 | locus YGL227W, strain vid30, stronger effect = lower value 1 | locus YGL240W, strain doc1, stronger effect = lower value 0.972 | locus YGL248W, strain PDE1, stronger effect = lower value 1.01 | locus YGL253W, strain hxk2, stronger effect = lower value 1.01 | locus YGR135W, strain pre9, stronger effect = lower value 1.02 | locus YGR252W, strain gcn5, stronger effect = lower value 1.05 | locus YHR013C, strain ard1, stronger effect = lower value 0.978 | locus YHR027C, strain rpn1, stronger effect = lower value 1 | locus YHR030C, strain SLT2, stronger effect = lower value 1 and 0.977 | locus YHR079C, strain IRE1 (second series), stronger effect = lower value 1.02 | locus YHR079C, strain IRE1, stronger effect = lower value 0.964 | locus YHR094C, strain hxt1, stronger effect = lower value 1.01 | locus YHR129C, strain ARP1, stronger effect = lower value 1 | locus YHR142W, strain chs7, stronger effect = lower value 0.989 | locus YHR200W, strain rpn10, stronger effect = lower value 1.01 | locus YIL066C, strain RNR3, stronger effect = lower value 1.01 | locus YIL073C, strain SPO22, stronger effect = lower value 1.03 | locus YIL125W, strain kgd1, stronger effect = lower value 1.01 | locus YIR030C, strain dcg1, stronger effect = lower value 1.02 | locus YJL092W, strain hpr5, stronger effect = lower value 0.995 | locus YJL095W, strain BCK1 (second series), stronger effect = lower value 0.995 | locus YJL095W, strain BCK1, stronger effect = lower value 1.03 and 0.993 | locus YJL115W, strain asf1, stronger effect = lower value 0.994 | locus YJL129C, strain trk1, stronger effect = lower value 0.97 | locus YJL134W, strain LCB3, stronger effect = lower value 1.01 | locus YJL154C, strain vps35, stronger effect = lower value 0.996 | locus YJL164C, strain tpk1, stronger effect = lower value 1.01 | locus YJL166W, strain qcr8, stronger effect = lower value 0.951 | locus YJL168C, strain set2, stronger effect = lower value 1.02 | locus YJL187C, strain SWE1 (second series), stronger effect = lower value 1.01 | locus YJR043C, strain POL32, stronger effect = lower value 1.01 | locus YJR066W, strain TOR1, stronger effect = lower value 0.935
